The supplement of paper PMC11732987, “Enantioselective OTUD7B fragment discovery through chemoproteomics screening and high-throughput optimisation” (Communications Chemistry, 2025)

Experiments:
Assay in all cases: log2 ratio of Biotin-Ahx-Ub-VS probe labelling (fragment/DMSO); higher = less target engagement (more negative = stronger competition), active = hit call of the paper (q ≤ 0.05, log2 ratio ≤ -1)
Conditions in all cases: compound concentration: 200 uM; treatment time: 3 h
[1] = target: T1, ALG13 (UniProt Q9NP73)
T1 sequence (whole entry): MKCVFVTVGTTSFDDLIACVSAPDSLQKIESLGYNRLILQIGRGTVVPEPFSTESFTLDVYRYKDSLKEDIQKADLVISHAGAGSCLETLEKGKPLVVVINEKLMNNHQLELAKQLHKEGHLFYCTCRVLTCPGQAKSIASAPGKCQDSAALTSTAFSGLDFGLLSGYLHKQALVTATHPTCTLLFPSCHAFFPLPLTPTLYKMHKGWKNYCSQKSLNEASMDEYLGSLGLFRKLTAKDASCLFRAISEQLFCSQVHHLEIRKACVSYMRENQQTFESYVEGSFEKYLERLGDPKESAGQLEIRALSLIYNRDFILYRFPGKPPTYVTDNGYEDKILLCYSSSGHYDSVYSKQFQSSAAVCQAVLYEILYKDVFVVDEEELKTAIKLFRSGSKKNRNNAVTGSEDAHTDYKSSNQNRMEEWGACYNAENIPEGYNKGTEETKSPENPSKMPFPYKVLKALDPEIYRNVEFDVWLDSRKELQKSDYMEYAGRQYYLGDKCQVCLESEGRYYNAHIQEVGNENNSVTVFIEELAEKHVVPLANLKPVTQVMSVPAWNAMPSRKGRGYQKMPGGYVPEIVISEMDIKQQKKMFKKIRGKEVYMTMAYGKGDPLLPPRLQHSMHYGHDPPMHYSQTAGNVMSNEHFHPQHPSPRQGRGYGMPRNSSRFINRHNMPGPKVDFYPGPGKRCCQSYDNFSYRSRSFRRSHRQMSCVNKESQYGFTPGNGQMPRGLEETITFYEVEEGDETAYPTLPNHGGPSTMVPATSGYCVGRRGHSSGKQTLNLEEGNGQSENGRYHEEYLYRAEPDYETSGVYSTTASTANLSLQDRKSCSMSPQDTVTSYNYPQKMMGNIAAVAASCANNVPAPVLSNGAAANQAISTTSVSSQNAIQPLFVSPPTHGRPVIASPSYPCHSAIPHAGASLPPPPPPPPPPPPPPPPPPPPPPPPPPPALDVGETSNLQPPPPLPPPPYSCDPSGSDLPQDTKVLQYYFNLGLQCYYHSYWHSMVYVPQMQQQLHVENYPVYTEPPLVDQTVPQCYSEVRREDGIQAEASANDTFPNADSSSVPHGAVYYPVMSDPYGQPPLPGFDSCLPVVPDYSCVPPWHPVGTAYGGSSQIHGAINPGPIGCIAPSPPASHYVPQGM
Summary of the method: (§1)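 In triplicate, 495 µg of HEK293T lysate per sample was incubated with fragment at 200 µM or vehicle for 3 h. Biotin-Ahx-Ub-VS was then added to 0.5 µM final for 1 h, and labelled DUBs were captured with NeutrAvidin, digested with LysC and trypsin, and measured by diaPASEF LC-MS/MS. Data are average log2 fragment/vehicle ratios by unpaired t-test from global-median-normalised Spectronaut label-free quantities, restricted to proteins with ≥2 unique peptides.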

[2] = target: ATXN3 (UniProt P54252)
Summary of the method: as §1

[3] = target: T2, BAP1 (UniProt Q92560)
T2 sequence (whole entry): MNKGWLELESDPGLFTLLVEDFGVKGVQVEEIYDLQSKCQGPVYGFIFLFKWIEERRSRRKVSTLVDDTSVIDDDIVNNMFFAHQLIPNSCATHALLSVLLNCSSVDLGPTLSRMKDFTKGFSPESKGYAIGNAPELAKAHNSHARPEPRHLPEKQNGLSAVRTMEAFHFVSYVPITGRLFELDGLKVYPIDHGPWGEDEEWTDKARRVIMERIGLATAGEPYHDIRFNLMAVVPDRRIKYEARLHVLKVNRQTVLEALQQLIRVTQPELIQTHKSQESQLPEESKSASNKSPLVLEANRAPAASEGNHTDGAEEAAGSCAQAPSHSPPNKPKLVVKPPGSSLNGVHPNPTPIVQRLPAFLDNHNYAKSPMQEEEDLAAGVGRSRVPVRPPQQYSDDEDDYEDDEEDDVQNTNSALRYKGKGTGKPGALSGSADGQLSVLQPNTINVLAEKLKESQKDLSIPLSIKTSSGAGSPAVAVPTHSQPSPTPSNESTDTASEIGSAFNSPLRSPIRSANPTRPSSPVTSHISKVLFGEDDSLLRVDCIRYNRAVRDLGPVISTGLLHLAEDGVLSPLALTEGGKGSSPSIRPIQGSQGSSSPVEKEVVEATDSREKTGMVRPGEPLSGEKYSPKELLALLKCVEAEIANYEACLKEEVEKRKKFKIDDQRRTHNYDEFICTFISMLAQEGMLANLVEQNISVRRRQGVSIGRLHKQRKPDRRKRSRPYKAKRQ
Summary of the method: as §1

[4] = target: EIF3F (UniProt O00303)
Summary of the method: as §1

[5] = target: EIF3H (UniProt O15372)
Summary of the method: as §1

[6] = target: T3, FAM105A (UniProt Q9NUU6)
T3 sequence (whole entry): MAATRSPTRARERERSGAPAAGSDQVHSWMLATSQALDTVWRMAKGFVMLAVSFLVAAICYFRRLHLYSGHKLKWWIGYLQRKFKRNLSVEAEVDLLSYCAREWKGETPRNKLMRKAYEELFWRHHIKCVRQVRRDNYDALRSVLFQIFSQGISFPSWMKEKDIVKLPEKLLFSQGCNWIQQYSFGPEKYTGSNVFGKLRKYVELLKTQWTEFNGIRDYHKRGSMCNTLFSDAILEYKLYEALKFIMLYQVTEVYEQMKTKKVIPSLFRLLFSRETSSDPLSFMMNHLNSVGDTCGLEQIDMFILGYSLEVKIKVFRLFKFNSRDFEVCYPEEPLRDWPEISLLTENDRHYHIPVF
Summary of the method: as §1

[7] = target: OTUB1 (UniProt Q96FW1)
Summary of the method: as §1

[8] = target: T4, OTUD4 (UniProt Q01804)
T4 sequence (whole entry): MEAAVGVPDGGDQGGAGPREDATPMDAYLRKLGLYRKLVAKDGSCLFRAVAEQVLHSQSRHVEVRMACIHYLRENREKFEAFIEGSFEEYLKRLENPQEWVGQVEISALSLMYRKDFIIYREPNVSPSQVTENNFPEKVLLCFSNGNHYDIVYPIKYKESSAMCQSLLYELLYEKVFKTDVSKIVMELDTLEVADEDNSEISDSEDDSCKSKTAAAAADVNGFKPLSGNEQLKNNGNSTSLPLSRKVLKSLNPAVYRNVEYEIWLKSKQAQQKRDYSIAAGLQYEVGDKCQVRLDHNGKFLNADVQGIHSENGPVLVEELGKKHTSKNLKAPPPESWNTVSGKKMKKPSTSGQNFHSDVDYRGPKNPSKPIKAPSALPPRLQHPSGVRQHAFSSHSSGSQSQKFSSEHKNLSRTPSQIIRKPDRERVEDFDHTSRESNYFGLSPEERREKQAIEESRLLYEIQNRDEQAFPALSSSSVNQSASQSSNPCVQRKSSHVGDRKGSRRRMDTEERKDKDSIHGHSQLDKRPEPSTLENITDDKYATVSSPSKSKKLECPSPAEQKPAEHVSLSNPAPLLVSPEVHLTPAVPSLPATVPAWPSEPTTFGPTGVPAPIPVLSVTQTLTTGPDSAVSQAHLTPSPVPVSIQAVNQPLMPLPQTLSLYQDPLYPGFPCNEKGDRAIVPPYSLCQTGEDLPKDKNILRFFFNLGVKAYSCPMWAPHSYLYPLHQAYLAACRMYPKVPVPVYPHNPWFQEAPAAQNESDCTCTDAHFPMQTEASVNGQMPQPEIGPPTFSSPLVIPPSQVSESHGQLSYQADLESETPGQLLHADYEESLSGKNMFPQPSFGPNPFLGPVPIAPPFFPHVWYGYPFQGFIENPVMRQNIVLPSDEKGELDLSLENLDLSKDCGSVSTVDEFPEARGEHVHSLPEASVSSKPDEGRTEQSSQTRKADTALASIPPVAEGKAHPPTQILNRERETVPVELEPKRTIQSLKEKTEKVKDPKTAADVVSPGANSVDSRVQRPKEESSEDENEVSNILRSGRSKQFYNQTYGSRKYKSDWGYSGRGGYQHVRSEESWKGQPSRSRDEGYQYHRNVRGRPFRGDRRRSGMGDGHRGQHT
Summary of the method: as §1

[9] = target: T5, OTUD5 (UniProt Q96G74)
T5 sequence (whole entry): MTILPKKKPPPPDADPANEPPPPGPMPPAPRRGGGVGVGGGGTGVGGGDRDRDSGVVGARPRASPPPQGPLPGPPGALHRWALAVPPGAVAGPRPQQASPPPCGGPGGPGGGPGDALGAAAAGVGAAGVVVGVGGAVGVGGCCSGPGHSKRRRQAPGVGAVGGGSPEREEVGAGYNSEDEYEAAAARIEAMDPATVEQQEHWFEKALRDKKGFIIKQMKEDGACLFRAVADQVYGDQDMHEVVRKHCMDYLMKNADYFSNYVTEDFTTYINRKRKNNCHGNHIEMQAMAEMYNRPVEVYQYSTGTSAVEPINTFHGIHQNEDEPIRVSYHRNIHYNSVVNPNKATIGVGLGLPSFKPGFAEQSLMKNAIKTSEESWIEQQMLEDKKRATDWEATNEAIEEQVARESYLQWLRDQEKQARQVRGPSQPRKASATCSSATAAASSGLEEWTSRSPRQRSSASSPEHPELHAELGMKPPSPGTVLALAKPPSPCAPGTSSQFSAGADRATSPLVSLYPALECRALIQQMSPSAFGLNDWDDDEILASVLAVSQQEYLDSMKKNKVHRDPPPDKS
Summary of the method: as §1

Measured: log2 ratio of Biotin-Ahx-Ub-VS probe labelling

EIF3F, sequence (O00303 whole entry): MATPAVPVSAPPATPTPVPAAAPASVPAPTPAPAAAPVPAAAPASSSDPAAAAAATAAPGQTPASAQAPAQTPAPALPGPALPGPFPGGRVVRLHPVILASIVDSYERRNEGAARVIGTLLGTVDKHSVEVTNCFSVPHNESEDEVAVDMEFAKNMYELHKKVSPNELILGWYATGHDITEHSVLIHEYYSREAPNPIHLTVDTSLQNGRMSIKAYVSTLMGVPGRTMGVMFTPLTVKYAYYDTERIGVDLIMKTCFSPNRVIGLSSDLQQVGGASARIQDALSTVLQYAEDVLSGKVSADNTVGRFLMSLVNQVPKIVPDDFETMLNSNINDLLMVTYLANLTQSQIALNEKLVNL
OTUB1, sequence (Q96FW1 whole entry): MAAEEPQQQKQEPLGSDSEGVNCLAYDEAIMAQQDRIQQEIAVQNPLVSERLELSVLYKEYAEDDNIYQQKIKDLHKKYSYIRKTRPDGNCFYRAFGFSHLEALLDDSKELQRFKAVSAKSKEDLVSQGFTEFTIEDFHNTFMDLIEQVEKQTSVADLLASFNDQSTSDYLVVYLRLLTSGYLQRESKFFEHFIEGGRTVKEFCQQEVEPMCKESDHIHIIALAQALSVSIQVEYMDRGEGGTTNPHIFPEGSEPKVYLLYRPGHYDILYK
ATXN3, sequence (P54252 whole entry): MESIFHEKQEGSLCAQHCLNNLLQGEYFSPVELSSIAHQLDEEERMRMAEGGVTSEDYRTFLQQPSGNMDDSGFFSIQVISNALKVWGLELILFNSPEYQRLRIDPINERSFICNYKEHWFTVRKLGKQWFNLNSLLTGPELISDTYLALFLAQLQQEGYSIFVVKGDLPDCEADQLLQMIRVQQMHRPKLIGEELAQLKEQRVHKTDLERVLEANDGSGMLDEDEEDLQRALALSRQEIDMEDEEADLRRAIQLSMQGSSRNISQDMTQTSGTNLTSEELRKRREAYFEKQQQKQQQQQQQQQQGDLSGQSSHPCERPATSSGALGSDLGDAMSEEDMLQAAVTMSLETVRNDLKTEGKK
EIF3H, sequence (O15372 whole entry): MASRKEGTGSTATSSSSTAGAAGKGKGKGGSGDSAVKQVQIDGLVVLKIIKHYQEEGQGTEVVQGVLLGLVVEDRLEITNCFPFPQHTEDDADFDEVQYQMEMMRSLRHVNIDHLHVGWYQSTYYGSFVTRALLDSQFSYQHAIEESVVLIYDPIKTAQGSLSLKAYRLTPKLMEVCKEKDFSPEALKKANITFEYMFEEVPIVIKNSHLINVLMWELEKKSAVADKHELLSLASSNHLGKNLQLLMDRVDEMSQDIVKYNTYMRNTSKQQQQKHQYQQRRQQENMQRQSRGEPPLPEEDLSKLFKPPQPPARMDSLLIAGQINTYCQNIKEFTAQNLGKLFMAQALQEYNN

O=C(CCl)N1CCOC2(CCC2)C1
inactive: [1] -0.352 | [2] -0.0796 | [3] -0.352 | [4] -0.125 | [5] 0.226 | [6] -0.0758 | [7] -0.141 | [8] -0.57 | [9] -0.148
